Test results taken from PubChem BioAssay (NCI).
About 79,000 compounds went through this panel and 15% of them were active in at least one assay; those are over-represented in the sample as a whole. The source made the active and inactive calls. Cut-off read from the data, not from the text of the source: active = growth inhibition above about 70%; inactive = the rest.

Legend:
[1] = NCI Yeast Anticancer Drug Screen. Data for the rad52 strain (AID 147);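 note: 0% = growth of vehicle-treated control cultures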; conditions: S. cerevisiae rad52 mutant growth inhibition, active compounds read high
Outline: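 Here a repair-compromised yeast strain receives each compound; its growth is then quantified and normalised to vehicle-only controls.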

[2] = NCI Yeast Anticancer Drug Screen. Data for the wt1 strain (AID 149);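 note: 0% = growth of vehicle-treated wt1 cultures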; conditions: S. cerevisiae wt1 strain (SPY 50644) growth inhibition, active compounds read high
Outline: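 wt1 strain grown with compound or vehicle; inhibition taken from the growth difference.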

[3] = NCI Yeast Anticancer Drug Screen. Data for the rad50EPP+ strain (AID 151);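 note: 0% = growth of vehicle-treated control cultures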; conditions: S. cerevisiae rad50 mutant strain, active compounds read high
Outline: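 Read-out is yeast growth inhibition relative to vehicle; cells used were the rad50EPP+ strain.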

[4] = NCI Yeast Anticancer Drug Screen. Data for the mgt1 strain (AID 153); conditions: S. cerevisiae mgt1 mutant growth inhibition, active compounds read high
Outline: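 Measured: inhibition of mgt1 yeast growth by compound, normalized to vehicle-treated cultures.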

[5] = NCI Yeast Anticancer Drug Screen. Data for the rad50 strain (AID 155);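 note: 0% = growth of vehicle-only cultures of the same strain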; conditions: S. cerevisiae rad50 strain growth inhibition, active compounds read high
Outline: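 DNA repair mutant yeast, compound exposure, growth read-out; inhibition is taken relative to vehicle.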

[6] = NCI Yeast Anticancer Drug Screen. Data for the mec2-1 strain (AID 157); conditions: S. cerevisiae mec2-1 strain, active compounds read high
Outline: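 Using mec2-1 yeast: add compound, measure growth, express inhibition versus vehicle-treated cultures.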

[7] = NCI Yeast Anticancer Drug Screen. Data for the rad14 strain (AID 159);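 note: 0% = growth of vehicle-treated control cultures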; conditions: S. cerevisiae rad14 strain growth inhibition, active compounds read high
Outline: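 DNA repair-defective yeast, compound-exposed; % growth inhibition derived by comparison with vehicle-treated controls.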

[8] = NCI Yeast Anticancer Drug Screen. Data for the sgs1 mgt1 strain (AID 161);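 note: 0% = growth of cultures given vehicle only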; conditions: S. cerevisiae sgs1 mgt1 strain, active compounds read high
Outline: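 Growth of a repair-deficient yeast mutant was monitored after compound treatment and expressed as inhibition relative to vehicle-treated cultures.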

[9] = NCI Yeast Anticancer Drug Screen. Data for the CLN2oe strain (AID 163);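 note: 0% = growth of vehicle-only control cultures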; conditions: S. cerevisiae CLN2oe strain, active compounds read high
Outline: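 Whole-cell yeast growth assay. A strain engineered for altered cell-cycle control received compound, and inhibition relative to vehicle-treated cultures was recorded.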

[10] = NCI Yeast Anticancer Drug Screen. Data for the cln2 rad14 strain (AID 165);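 note: 0% = growth equal to vehicle treated cultures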; conditions: S. cerevisiae cln2 rad14 strain, active compounds read high
Outline: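 Yeast strain cln2 rad14, bearing defects in cell cycle control and DNA repair, serves as the test system; values reflect growth inhibition compared with vehicle.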

[11] = NCI Yeast Anticancer Drug Screen. Data for the bub3 strain (AID 167); conditions: S. cerevisiae bub3 mutant strain, active compounds read high
Outline: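 In this screen, a yeast mutant lacking normal mitotic checkpoint function is challenged with compound. Relative growth versus vehicle gives the inhibition value.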

[12] = NCI Yeast Anticancer Drug Screen. Data for the wt2 strain (AID 169);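 note: 0% = growth of vehicle-treated yeast cultures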; conditions: S. cerevisiae wt2 strain growth inhibition, active compounds read high
Outline: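 Treated yeast vs. vehicle-treated yeast: growth inhibition determined.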

[13] = NCI Yeast Anticancer Drug Screen. Data for the mlh1 strain (AID 171);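 note: 0% = growth of vehicle-treated control cultures of the same strain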; conditions: S. cerevisiae mlh1 strain growth inhibition, active compounds read high
Outline: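 A yeast strain with a defined genetic lesion serves as the test organism. Cultures receive compound or vehicle, and growth is measured.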

[14] = NCI Yeast Anticancer Drug Screen. Data for the sgs1 strain (AID 173);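 note: 0% = growth of vehicle-only control cultures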; conditions: S. cerevisiae sgs1 mutant, active compounds read high
Outline: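 A genetically defined yeast mutant is incubated with the test compound, and its growth is compared to that of the same strain given vehicle.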

[15] = NCI Yeast Anticancer Drug Screen. Data for the mlh1 rad18 strain (AID 175); conditions: S. cerevisiae mlh1 rad18 strain growth inhibition, active compounds read high
Outline: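 Steps: expose repair-defective yeast to compound; measure growth; express inhibition against vehicle-treated controls.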

[16] = NCI Yeast Anticancer Drug Screen. Data for the rad18 strain (AID 177); conditions: S. cerevisiae rad18 mutant growth inhibition, active compounds read high
Outline: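 Measured value is growth inhibition of a yeast strain bearing a DNA repair alteration, referenced to vehicle-treated cells.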

[17] = at 5.0 µM (retest, dose inferred, filed as 0.5)
[18] = at 50.0 µM (retest, dose inferred, filed as 5.0)

Measured: growth inhibition

CC(C)=NOC(=O)Nc1ccc(Cl)cc1
inactive: [1]; at 1.2 µM 1% | [1]; at 3.7 µM -7% | [1]; at 11.0 µM -8% | [1]; at 33.0 µM 15% | [1]; at 100.0 µM 66% | [2]; at 1.2 µM -24% | [2]; at 3.7 µM -27% | [2]; at 11.0 µM -21% | [2]; at 33.0 µM -18% | [2]; at 100.0 µM 14% | [3]; at 1.2 µM -32% | [3]; at 3.7 µM 18% | [3]; at 11.0 µM 23% | [4]; at 1.2 µM -41% | [4]; at 3.7 µM -60% | [4]; at 11.0 µM -56% | [4]; at 33.0 µM -11% | [5]; at 1.2 µM 2% | [5]; at 3.7 µM 11% | [5]; at 11.0 µM -3% | [5]; at 33.0 µM 28% | [5]; at 50.0 µM 58.2% | [5]; at 100.0 µM 67% | [6]; at 1.2 µM -40% | [6]; at 3.7 µM -26% | [6]; at 11.0 µM -24% | [6]; at 33.0 µM -7% | [6]; at 50.0 µM 29.9% | [6]; at 100.0 µM 47% | [7]; at 1.2 µM -48% | [7]; at 3.7 µM -50% | [7]; at 11.0 µM -30% | [7]; at 33.0 µM -25% | [7]; at 100.0 µM 45% | [8]; [17] 0% | [9]; at 1.2 µM -30% | [9]; at 3.7 µM -18% | [9]; at 11.0 µM -6% | [9]; at 33.0 µM 8% | [9]; at 100.0 µM 38% | [10]; at 50.0 µM 37.2% | [11]; at 1.2 µM -12% | [11]; at 3.7 µM -1% | [11]; [17] 28% | [11]; at 11.0 µM 0% | [11]; at 33.0 µM 8% | [11]; at 50.0 µM 47% | [11]; at 100.0 µM 64% | [12]; at 1.2 µM -34% | [12]; at 3.7 µM -25% | [12]; at 11.0 µM -21% | [12]; at 33.0 µM 5% | [13]; at 1.2 µM -25% | [13]; at 3.7 µM -17% | [13]; at 11.0 µM -22% | [13]; at 33.0 µM 21% | [14]; at 1.2 µM -16% | [14]; at 3.7 µM -12% | [14]; at 11.0 µM -14% | [14]; at 33.0 µM 33% | [15]; [17] 61% | [15]; at 50.0 µM 46.7% | [16]; at 1.2 µM -32% | [16]; at 3.7 µM -38% | [16]; at 11.0 µM -39% | [16]; at 33.0 µM 10%
active: [3]; at 33.0 µM 79% | [3]; at 100.0 µM 95% | [4]; at 100.0 µM 74% | [5]; [17] 87% | [5]; [18] 98% | [6]; [17] 76% | [6]; [18] 99% | [8]; [18] 92% | [8]; at 50.0 µM 72.8% | [10]; [17] 77% | [10]; [18] 90% | [11]; [18] 81% | [12]; at 100.0 µM 79% | [13]; at 100.0 µM 83% | [14]; at 100.0 µM 84% | [15]; [18] 99% | [16]; at 100.0 µM 72%

O=C1C(=O)c2ccccc2C(O)=C1C(C1=C(O)c2ccccc2C(=O)C1=O)c1ccc(Cl)cc1
inactive: [1]; at 1.2 µM 9% | [1]; at 3.7 µM 26% | [1]; at 11.0 µM 62% | [1]; at 33.0 µM 60% | [1]; at 100.0 µM 48% | [2]; at 1.2 µM 4% | [2]; at 3.7 µM 8% | [2]; at 11.0 µM 31% | [2]; at 33.0 µM 32% | [2]; at 100.0 µM 29% | [3]; at 1.2 µM 7% | [3]; at 3.7 µM 28% | [3]; at 11.0 µM 51% | [3]; at 33.0 µM 48% | [3]; at 100.0 µM 30% | [4]; at 1.2 µM 4% | [4]; at 3.7 µM 9% | [4]; at 11.0 µM 64% | [4]; at 100.0 µM 69% | [5]; at 1.2 µM 11% | [5]; at 3.7 µM 18% | [5]; [17] -7% | [5]; at 11.0 µM 51% | [5]; at 33.0 µM 41% | [5]; at 100.0 µM 31% | [6]; at 1.2 µM 10% | [6]; at 3.7 µM 18% | [6]; [17] -5% | [6]; at 11.0 µM 60% | [6]; at 33.0 µM 63% | [6]; [18] -6% | [6]; at 100.0 µM 65% | [7]; at 1.2 µM 5% | [7]; at 3.7 µM -6% | [7]; at 11.0 µM 28% | [7]; at 33.0 µM 32% | [7]; at 100.0 µM 15% | [8]; [17] -2% | [8]; [18] 21% | [8]; at 50.0 µM 60.1% | [9]; at 1.2 µM 3% | [9]; at 3.7 µM 12% | [9]; at 11.0 µM 60% | [9]; at 33.0 µM 66% | [9]; at 100.0 µM 63% | [10]; [17] 0% | [10]; [18] 3% | [10]; at 50.0 µM 42.4% | [11]; at 1.2 µM -1% | [11]; at 3.7 µM 5% | [11]; [17] -3% | [11]; at 11.0 µM 55% | [11]; at 33.0 µM 66% | [11]; [18] 34% | [11]; at 100.0 µM 50% | [12]; at 1.2 µM 4% | [12]; at 3.7 µM 15% | [12]; at 11.0 µM 50% | [12]; at 33.0 µM 54% | [12]; at 100.0 µM 46% | [13]; at 1.2 µM 6% | [13]; at 3.7 µM 13% | [13]; at 11.0 µM 58% | [13]; at 33.0 µM 62% | [13]; at 100.0 µM 56% | [14]; at 1.2 µM 16% | [14]; at 3.7 µM 39% | [14]; at 100.0 µM 63% | [15]; [17] -5% | [15]; [18] 42%
active: [4]; at 33.0 µM 75% | [5]; [18] 73% | [5]; at 50.0 µM 92.5% | [6]; at 50.0 µM 72.2% | [11]; at 50.0 µM 80% | [14]; at 11.0 µM 74% | [14]; at 33.0 µM 72% | [15]; at 50.0 µM 86.2%

CN(C)CCCCN1c2ccccc2Sc2ccc(N=[N+]=[N-])cc21
inactive: [1]; at 1.2 µM 29% | [1]; at 3.7 µM 37% | [1]; at 11.0 µM 45% | [1]; at 33.0 µM 49% | [2]; at 1.2 µM 23% | [2]; at 3.7 µM 36% | [2]; at 11.0 µM 36% | [2]; at 33.0 µM 47% | [3]; at 1.2 µM 24% | [3]; at 3.7 µM 20% | [3]; at 11.0 µM 23% | [3]; at 33.0 µM 23% | [4]; at 1.2 µM 19% | [4]; at 3.7 µM 20% | [4]; at 11.0 µM 31% | [4]; at 33.0 µM 51% | [5]; at 1.2 µM 6% | [5]; at 3.7 µM 20% | [5]; at 11.0 µM 15% | [5]; at 33.0 µM 47% | [6]; at 1.2 µM 33% | [6]; at 3.7 µM 31% | [6]; [17] 33% | [6]; at 11.0 µM 36% | [6]; at 33.0 µM 42% | [7]; at 1.2 µM 0% | [7]; at 3.7 µM 8% | [7]; at 11.0 µM 19% | [7]; at 33.0 µM 55% | [8]; [17] -16% | [9]; at 1.2 µM 19% | [9]; at 3.7 µM 18% | [9]; at 11.0 µM 24% | [9]; at 33.0 µM 39% | [10]; [17] 8% | [11]; at 1.2 µM -8% | [11]; at 3.7 µM -10% | [11]; [17] 4% | [11]; at 11.0 µM -14% | [11]; at 33.0 µM 14%
active: [1]; at 100.0 µM 99% | [2]; at 100.0 µM 99% | [3]; at 100.0 µM 80% | [4]; at 100.0 µM 99% | [5]; [17] 91% | [5]; [18] 99% | [5]; at 50.0 µM 84.2% | [5]; at 100.0 µM 98% | [6]; [18] 99% | [6]; at 50.0 µM 79.2% | [6]; at 100.0 µM 99% | [7]; at 100.0 µM 99% | [8]; [18] 99% | [8]; at 50.0 µM 90.5% | [9]; at 100.0 µM 98% | [10]; [18] 99% | [10]; at 50.0 µM 89.5% | [11]; [18] 98% | [11]; at 50.0 µM 72% | [11]; at 100.0 µM 98%
